Test results: PubChem BioAssay AID1159580 (chemical genetic matrix, 2015)
Out of some 5,500 compounds screened, about 2,000 (36%) were called active. Another 18% or so got no clear call; they are omitted. Rule as the data show it: active = normalized growth mostly below about 0.91 (no sharp cut-off); inconclusive = no clear call, values can overlap the other calls; inactive = mostly above about 0.92. The list shows a part of the results.

Assay: chemical genetic growth profiling, strain panel (AID 1159580);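 also: tested at 20 µM; growth read once vehicle control cultures reached saturation at 30 °C; 1 = growth at the plate median or of vehicle wells; lower values mean less growth of the strain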
Settings: growth OD
[1] = S. cerevisiae deletion strains, locus YHR030C, strain SLT2, stronger effect = lower value

Measured: normalized growth

CN1CCN(C(c2ccccc2)c2ccc(Cl)cc2)CC1 (stereo unspecified)
inactive: [1] 0.974 | S. cerevisiae deletion strains, locus YHR079C, strain IRE1, stronger effect = lower value 0.986 | S. cerevisiae deletion strains, locus YJL095W, strain BCK1, stronger effect = lower value 0.974 | S. cerevisiae deletion strains, locus YJR066W, strain TOR1, stronger effect = lower value 0.979 | S. cerevisiae deletion strains, locus YLR113W, strain HOG1, stronger effect = lower value 0.962 | S. cerevisiae deletion strains, locus YNL183C, strain NPR1, stronger effect = lower value 0.914 | S. cerevisiae deletion strains, locus YOR231W, strain MKK1, stronger effect = lower value 0.981 | S. cerevisiae deletion strains, locus YPL256C, strain CLN2, stronger effect = lower value 0.951

CC(C)(C)OC(=O)N1CCN(Cc2ccccc2)CC1
inactive: S. cerevisiae deletion strains, locus YAL013W, strain DEP1, stronger effect = lower value 1 | S. cerevisiae deletion strains, locus YBR229C, strain ROT2, stronger effect = lower value 1 | S. cerevisiae deletion strains, locus YDL101C, strain DUN1, stronger effect = lower value 1.02 | S. cerevisiae deletion strains, locus YDR150W, strain NUM1, stronger effect = lower value 1.03 | S. cerevisiae deletion strains, locus YEL061C, strain CIN8, stronger effect = lower value 0.98 | S. cerevisiae deletion strains, locus YGR078C, strain PAC10, stronger effect = lower value 0.999 | S. cerevisiae deletion strains, locus YGR229C, strain SMI1, stronger effect = lower value 1.02 | [1] 1.08 | S. cerevisiae deletion strains, locus YHR087W, strain rtc3, stronger effect = lower value 0.991 | S. cerevisiae deletion strains, locus YJR043C, strain POL32, stronger effect = lower value 0.998 | S. cerevisiae deletion strains, locus YJR075W, strain HOC1, stronger effect = lower value 1 | S. cerevisiae deletion strains, locus YKL190W, strain CNB1, stronger effect = lower value 1.01 | S. cerevisiae deletion strains, locus YLR039C, strain RIC1, stronger effect = lower value 0.967 | S. cerevisiae deletion strains, locus YLR058C, strain SHM2 (second series), stronger effect = lower value 0.986 | S. cerevisiae deletion strains, locus YLR085C, strain ARP6, stronger effect = lower value 0.997 | S. cerevisiae deletion strains, locus YLR262C, strain YPT6, stronger effect = lower value 1.04 | S. cerevisiae deletion strains, locus YML094W, strain GIM5, stronger effect = lower value 0.989 | S. cerevisiae deletion strains, locus YMR219W, strain ESC1, stronger effect = lower value 0.994 | S. cerevisiae deletion strains, locus YMR263W, strain SAP30, stronger effect = lower value 1.01 | S. cerevisiae deletion strains, locus YNL153C, strain GIM3, stronger effect = lower value 1 | S. cerevisiae deletion strains, locus YNL298W, strain CLA4 (second series), stronger effect = lower value 1.01 | S. cerevisiae deletion strains, locus YNL322C, strain KRE1, stronger effect = lower value 1 | S. cerevisiae deletion strains, locus YNR030W, strain Alg12, stronger effect = lower value 0.992 | S. cerevisiae deletion strains, locus YOL006C, strain TOP1, stronger effect = lower value 1.08 | S. cerevisiae deletion strains, locus YPL055C, strain LGE1, stronger effect = lower value 1.03 | S. cerevisiae deletion strains, locus YPL241C, strain CIN2, stronger effect = lower value 1.01 | S. cerevisiae deletion strains, locus YPR135W, strain CTF4, stronger effect = lower value 1.04 | S. cerevisiae strains, strain wild type, stronger effect = lower value 1.02
